The source of these data is PubChem BioAssay (NCATS).

Results filed as inconclusive are left out. Active and inactive are the calls of the source. Unless noted, calls follow the shape of the dose curve; as a rule, active = well fitted curve in the direction sought with a large enough effect; inconclusive = small, poorly fitted or top-dose-only effect, or another doubt; inactive = no such curve, though single readings can be large; an effect the other way counts as inactive or inconclusive.

Assay [1] can be described thus: Cell Viability - SH-SY5Y (AID 544).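 Also: cells exposed to compound for 40 hours; 0% = DMSO alone and -100% = 100 µM tamoxifen; nearly all actives have a fitted effect of over 55% in size.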 The method in brief:
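Cells were plated at 1500 per well and allowed 5 hr at 37 °C. Compounds were added across a concentration range and incubated 40 hr at 37 °C. CellTiter-Glo was added for 20 min at room temperature before luminescence reading.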

Assay [2] in a line: Cell Viability - Renal Proximal Tubule (AID 545).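 Also: cells exposed to compound for 40 hours; 0% = DMSO only and -100% = 100 µM tamoxifen; nearly all actives have a fitted effect of over 40% in size.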 The method in brief: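 Rat kidney proximal tubule cells, freshly isolated; 1000 cells/well, 5 hr settle, compound 40 hr 37 °C. CellTiter-Glo 20 min RT, luminescence read. AC50 by standard Hill fit.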
Assay [3] is described as follows: Cell Viability - Mesenchymal (AID 546).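 Also: potency is read from the fitted curve at half-maximal effect; cells exposed to compound for 40 hours before reading.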 The method in brief:
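CellTiter-Glo luminescence (intracellular ATP, 20 min room temperature) after 40 hr compound exposure at 37 °C of 1000 glomerulus-derived human kidney mesenchymal cells/well; AC50 values obtained by fitting qHTS concentration-response data to the Hill equation.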

Assay [4] can be described thus: Cellular Toxicity (caspase-3) HepG2 (AID 654).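 Also: cells exposed to compound for 16 hours before reading; 0% = DMSO alone and 100% = caspase signal from 100 µM tamoxifen.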 In a few lines: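 Caspase 3/7 activation in HepG2 is measured as rising luminescence after a 16 hr treatment at 37 °C. Values are scaled between DMSO basal and 100 uM tamoxifen, and AC50 is fitted with the Hill equation.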
A short description of assay [5]: Cellular Toxicity (caspase-3) Jurkat (AID 655).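 Also: cells exposed to compound for 16 h at 37 °C before reading.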 In a few lines:
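Luminescent caspase-3/7 readout (aminoluciferin substrate cleavage) in human T-cell leukemia Jurkat cells after 16 hr compound exposure. Concentration-response normalized to DMSO and 100 uM tamoxifen; AC50 by standard Hill equation.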

Assay [6] can be described thus: Cellular Toxicity (caspase-3) HUV-EC-C (AID 656).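 Also: 0% = DMSO basal and 100% = 100 µM tamoxifen.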 The method in brief: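 Luminescent caspase-3/7 activation (aminoluciferin substrate cleavage) in HUV-EC-C cells after 16 hr compound exposure, 37°C. Signal normalized to DMSO basal and 100 uM tamoxifen as 100%; AC50 from concentration-response fitted with the Hill equation.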
Assay [7] in a line: Cellular Toxicity (caspase-3) SHSY5Y (AID 657).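 Also: cells exposed to compound for 16 hours at 37 °C.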 The method in brief: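 Luminescent caspase-3/7 readout (aminoluciferin release) in SH-SY5Y cells after 16 h compound exposure in complete medium. Activity scaled between DMSO basal and 10 uM staurosporine as 100%; concentration-response fitted to Hill equation for AC50.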
The target of assay [8] is Estrogen receptor (Homo sapiens) (UniProt P03372). In words: qHTS assay for small molecule agonists of estrogen receptor alpha signaling (AID 588514; calls by dose curve;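 also: 0% = vehicle only and 100% = reference agonist; nearly all actives have a fitted effect of over 70% in size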). In a few lines: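 Efficacy is expressed against 20 nM 17-beta-estradiol (100%) and DMSO basal (0%); EC50 from Hill equation. Assay: beta-lactamase reporter in ER-alpha-UAS-bla HEK 293 cells, 18 h compound incubation, CCF4 detection.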
Chain of Estrogen receptor (Homo sapiens) (P03372 whole entry, looked up): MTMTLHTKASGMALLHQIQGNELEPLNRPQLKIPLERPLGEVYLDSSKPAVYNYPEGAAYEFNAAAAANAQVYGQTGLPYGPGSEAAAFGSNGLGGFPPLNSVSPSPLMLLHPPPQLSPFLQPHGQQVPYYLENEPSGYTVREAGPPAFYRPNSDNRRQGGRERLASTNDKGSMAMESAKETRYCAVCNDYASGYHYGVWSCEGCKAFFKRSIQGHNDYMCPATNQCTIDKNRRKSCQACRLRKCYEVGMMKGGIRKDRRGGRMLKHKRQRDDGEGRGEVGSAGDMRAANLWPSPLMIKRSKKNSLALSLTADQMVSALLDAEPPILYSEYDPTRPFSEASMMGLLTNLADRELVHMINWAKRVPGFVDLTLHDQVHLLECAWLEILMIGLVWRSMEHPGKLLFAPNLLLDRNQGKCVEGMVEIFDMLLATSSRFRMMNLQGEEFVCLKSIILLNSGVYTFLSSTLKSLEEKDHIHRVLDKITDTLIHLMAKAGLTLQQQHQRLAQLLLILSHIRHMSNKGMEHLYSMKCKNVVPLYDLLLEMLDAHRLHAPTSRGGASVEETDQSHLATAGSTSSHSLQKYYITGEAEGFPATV
On the technique in general: Quantitative high-throughput screening tests each substance at several concentrations.

Assay [9] addresses Androgen receptor (Homo sapiens) (UniProt P10275). In words: qHTS assay for small molecule antagonists of androgen receptor signaling (AID 588516; active = well fitted curve in the direction sought with a large enough effect in the signal ratio, with a control signal flat, not every such curve was filed as active; the % refers to the signal ratio; also: % is scaled to controls: 0 for no effect and ±100 for the full control effect). The method in brief: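 HEK293 AR-UAS-bla cells, 10% dialyzed FBS medium; cpd titration + R1881 10 nM final, 16 h 37 C; CCF4 2 h RT; FRET ratio; IC50/efficacy via Hill fit.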
In assay [10] the target is Glucocorticoid receptor (Homo sapiens) (UniProt P04150). In words: qHTS assay for small molecule agonists of glucocorticoid receptor signaling (AID 588532; active = well fitted curve in the direction sought with a large enough effect in the signal ratio, with a control signal flat; the % refers to the signal ratio;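 also: 100% = dexamethasone at 0.1 µM and 0% = DMSO only wells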). The settings on record: HeLa MMTV-bla, beta-lactamase ratio, agonist, 18 h; stronger effect = higher value; percent of dexamethasone control, DMSO zero. The method in brief: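 Agonist-mode qHTS: GRE-driven beta-lactamase in HeLa cells exposed 18 h to titrated compounds (up to 92 uM), then CCF4 ratio read after 2 h at RT; Hill-fitted EC50, efficacy relative to 0.1 uM dexamethasone.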
Chain of Glucocorticoid receptor (Homo sapiens) (P04150 whole entry, looked up): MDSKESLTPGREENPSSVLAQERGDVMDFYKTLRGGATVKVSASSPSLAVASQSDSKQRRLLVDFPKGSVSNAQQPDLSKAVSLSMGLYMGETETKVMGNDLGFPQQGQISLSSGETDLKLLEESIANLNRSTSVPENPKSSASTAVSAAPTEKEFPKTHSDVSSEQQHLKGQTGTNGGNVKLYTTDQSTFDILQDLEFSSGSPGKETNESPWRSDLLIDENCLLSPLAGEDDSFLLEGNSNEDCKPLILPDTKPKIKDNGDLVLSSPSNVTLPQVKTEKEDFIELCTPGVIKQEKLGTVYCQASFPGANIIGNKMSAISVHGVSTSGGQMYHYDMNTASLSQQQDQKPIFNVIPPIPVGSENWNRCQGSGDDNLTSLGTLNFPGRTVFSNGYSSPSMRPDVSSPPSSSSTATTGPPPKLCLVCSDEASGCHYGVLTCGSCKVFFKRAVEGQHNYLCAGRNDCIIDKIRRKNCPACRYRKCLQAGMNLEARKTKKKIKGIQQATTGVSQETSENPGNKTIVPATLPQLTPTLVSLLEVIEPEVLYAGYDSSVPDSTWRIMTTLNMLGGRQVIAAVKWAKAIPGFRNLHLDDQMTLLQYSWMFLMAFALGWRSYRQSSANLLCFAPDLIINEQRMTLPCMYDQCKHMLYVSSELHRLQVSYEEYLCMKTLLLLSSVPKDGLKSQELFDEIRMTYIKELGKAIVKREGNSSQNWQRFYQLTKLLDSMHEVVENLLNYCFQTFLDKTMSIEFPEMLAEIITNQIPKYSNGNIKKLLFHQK

Assay [11] shares this target. In words: qHTS assay for small molecule antagonists of glucocorticoid receptor signaling (AID 588533; active = well fitted inhibition curve with a large enough effect in the signal ratio, with a control signal flat, not every such curve was filed as active; the % refers to the signal ratio;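 also: cells stimulated with 2 nM dexamethasone as agonist; % is scaled to controls: 0 for no effect and ±100 for the full control effect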). In a few lines:
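Antagonist-mode qHTS: compound titrations added to GRE-bla HeLa cells, then dexamethasone 2 nM final; 18 h, 37 C. CCF4 FRET fluorescence normalized to dexamethasone and DMSO; IC50 from Hill fit.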

The nature of assay [12]: qHTS assay for small molecule antagonists of retinoid X receptor alpha signaling (AID 588546; active = well fitted inhibition curve with a large enough effect in the signal ratio, with a control signal flat, not every such curve was filed as active; the % refers to the signal ratio;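 also: cells stimulated with 9-cis-retinoic acid as agonist; % is scaled to controls: 0 for no effect and ±100 for the full control effect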). The settings on record: HEK293T RXRa-UAS-bla, beta-lactamase ratio, antagonist mode; measured here: W530 green channel, cytotoxicity proxy. The method in brief: (§1)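 Beta-lactamase reporter inhibition, read as CCF4 fluorescence ratio (ex 405, em 460/530 nm) after 2 h at RT. HEK293T UAS-bla cells, 2500/well, were stimulated with 9-cis-RA at 500 or 100 nM final alongside test compound for 18 h at 37 C.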

Assay [13] has as its target Retinoic acid receptor RXR-alpha (Homo sapiens) (UniProt P19793). Described as above. The settings on record: HEK293T RXRa-UAS-bla, beta-lactamase ratio, antagonist mode. The method in brief: as §1
The nature of assay [14]: qHTS assay for small molecule disruptors of the mitochondrial membrane potential - 1 hr assay (AID 651754; calls by dose curve; also: % is scaled to controls: 0 for no effect and ±100 for the full control effect; nearly all actives have a fitted effect of over 35% in size). In a few lines:
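Loss of mitochondrial potential shifts the cationic dye from red mitochondrial aggregates to green cytoplasmic monomers. Cells (HepG2) are treated with compound for 1 hr before a 30 min dye incubation at 37C.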

Assay [15] can be described thus: qHTS assay for small molecule disruptors of the mitochondrial membrane potential - 5 hr assay (AID 651755; calls by dose curve; also: % is scaled to controls: 0 for no effect and ±100 for the full control effect; nearly all actives have a fitted effect of over 40% in size). The method in brief: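 Membrane-potential dye readout: red aggregate (540 ex/590 em) versus green monomer (490 ex/535 em) fluorescence after 30 min dye loading, following 5 hr compound exposure at 37C of overnight-plated HepG2 cells.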
In assay [16] the target is Tumor necrosis factor (Homo sapiens) (UniProt P01375). The assay is described as follows: qHTS assay to identify small molecules that stimulate Tumor Necrosis Factor-alpha (TNF-alpha) secretion (AID 651757; active = well fitted curve in the direction sought with a large enough effect in the signal ratio; the % refers to the signal ratio; also: 0% is about no effect). The method in brief:
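Human monocytic THP-1 cells are plated, treated with compound and held at 37 C for 17 hrs. Labeled anti-TNF-alpha antibody mixture is then added; after 3 hr at room temperature, TR-FRET signal reports secreted TNF-alpha.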

A short description of assay [17]: qHTS assay to identify small molecules that stimulate interleukin-8 (IL-8) secretion (AID 651758; active = well fitted activation curve with a large enough effect in the signal ratio; the % refers to the signal ratio; also: 0% is about no effect). In a few lines:
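Secreted IL-8 measured homogeneously by TR-FRET (two labelled anti-IL-8 antibodies, 1-3 h at room temperature) after a 16 h, 37 C compound treatment of THP-1 cells at 2000 cells/well.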

Assay [18] is described as follows: qHTS assay for environmental chemicals that activate the Aryl hydrocarbon Receptor (AhR) signaling pathway (AID 651777). Also: % of control where 0% means no effect; nearly all actives have a fitted effect of over 15% in size. The settings on record: 1A2-DRE human hepatoma cells, luciferase, 24 h; stronger effect = higher value. In a few lines: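 Human hepatoma 1A2-DRE cells stably carrying a DRE/CYP1A2 promoter–luciferase reporter, 1,200 cells/well, exposed to compound 24 hr at 37 C. Luciferase read by One-Glo luminescence after 30 min at room temperature; increased signal marks AhR activation.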

Assay [19] deals with Peroxisome proliferator-activated receptor alpha (Homo sapiens) (UniProt Q07869). The assay is described as follows: qHTS assay for small molecule agonists of the peroxisome proliferator-activated receptor alpha (PPARalpha) signaling pathway (AID 651778). Also: % of control where 0% means no effect. The settings on record: PathHunter PPARalpha complementation, chemiluminescence, 6 h; stronger effect = higher value. In a few lines:
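Chemiluminescence from complemented enzyme reported PPARalpha activation in cells after 6 hr of compound treatment at 37 C. The detection reagent was incubated for 60 min at room temperature, and compounds were scored as agonists.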

Assay [20] addresses Nuclear receptor subfamily 1 group I member 2 (Rattus norvegicus) (UniProt Q9R1A7). The assay is described as follows: qHTS assay for small molecule activators of the rat pregnane X receptor (rPXR) signaling pathway (AID 651751; call rule not given here; also: 0% is about no effect). The settings on record: rPXR reporter cells, luciferase (One-Glo), 24 h.

Chain of Nuclear receptor subfamily 1 group I member 2 (Rattus norvegicus) (Q9R1A7 whole entry, looked up): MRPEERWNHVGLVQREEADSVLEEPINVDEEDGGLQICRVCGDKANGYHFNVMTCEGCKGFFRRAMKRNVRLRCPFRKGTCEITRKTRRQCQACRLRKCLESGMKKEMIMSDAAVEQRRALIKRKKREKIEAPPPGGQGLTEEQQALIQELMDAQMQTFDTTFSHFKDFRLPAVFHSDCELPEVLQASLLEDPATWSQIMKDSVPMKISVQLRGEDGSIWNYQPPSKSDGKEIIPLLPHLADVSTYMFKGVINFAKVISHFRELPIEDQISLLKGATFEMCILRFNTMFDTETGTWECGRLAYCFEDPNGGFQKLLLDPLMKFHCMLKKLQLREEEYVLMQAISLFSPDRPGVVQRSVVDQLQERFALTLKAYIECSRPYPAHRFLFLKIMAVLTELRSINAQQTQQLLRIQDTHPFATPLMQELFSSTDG
Chain of Peroxisome proliferator-activated receptor alpha (Homo sapiens) (Q07869 whole entry, looked up): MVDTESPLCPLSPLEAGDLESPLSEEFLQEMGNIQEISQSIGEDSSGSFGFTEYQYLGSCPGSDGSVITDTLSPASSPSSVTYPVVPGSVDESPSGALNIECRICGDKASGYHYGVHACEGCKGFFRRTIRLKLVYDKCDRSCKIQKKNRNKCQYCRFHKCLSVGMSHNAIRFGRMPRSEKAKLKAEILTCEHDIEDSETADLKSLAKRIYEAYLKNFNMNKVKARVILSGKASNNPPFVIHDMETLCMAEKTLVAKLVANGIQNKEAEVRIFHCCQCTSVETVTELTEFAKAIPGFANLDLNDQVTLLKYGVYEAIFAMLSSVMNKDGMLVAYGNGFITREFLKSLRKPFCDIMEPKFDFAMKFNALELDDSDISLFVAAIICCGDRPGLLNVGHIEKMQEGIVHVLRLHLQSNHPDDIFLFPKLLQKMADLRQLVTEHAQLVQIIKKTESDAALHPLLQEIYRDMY
Chain of Tumor necrosis factor (Homo sapiens) (P01375 whole entry, looked up): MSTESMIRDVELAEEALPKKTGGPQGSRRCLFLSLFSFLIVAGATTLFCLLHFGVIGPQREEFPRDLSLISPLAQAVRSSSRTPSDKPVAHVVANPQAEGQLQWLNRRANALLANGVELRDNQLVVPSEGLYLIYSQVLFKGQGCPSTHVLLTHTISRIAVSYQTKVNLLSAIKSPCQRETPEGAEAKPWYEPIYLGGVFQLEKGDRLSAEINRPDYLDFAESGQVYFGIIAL
Chain of Androgen receptor (Homo sapiens) (P10275 whole entry, looked up): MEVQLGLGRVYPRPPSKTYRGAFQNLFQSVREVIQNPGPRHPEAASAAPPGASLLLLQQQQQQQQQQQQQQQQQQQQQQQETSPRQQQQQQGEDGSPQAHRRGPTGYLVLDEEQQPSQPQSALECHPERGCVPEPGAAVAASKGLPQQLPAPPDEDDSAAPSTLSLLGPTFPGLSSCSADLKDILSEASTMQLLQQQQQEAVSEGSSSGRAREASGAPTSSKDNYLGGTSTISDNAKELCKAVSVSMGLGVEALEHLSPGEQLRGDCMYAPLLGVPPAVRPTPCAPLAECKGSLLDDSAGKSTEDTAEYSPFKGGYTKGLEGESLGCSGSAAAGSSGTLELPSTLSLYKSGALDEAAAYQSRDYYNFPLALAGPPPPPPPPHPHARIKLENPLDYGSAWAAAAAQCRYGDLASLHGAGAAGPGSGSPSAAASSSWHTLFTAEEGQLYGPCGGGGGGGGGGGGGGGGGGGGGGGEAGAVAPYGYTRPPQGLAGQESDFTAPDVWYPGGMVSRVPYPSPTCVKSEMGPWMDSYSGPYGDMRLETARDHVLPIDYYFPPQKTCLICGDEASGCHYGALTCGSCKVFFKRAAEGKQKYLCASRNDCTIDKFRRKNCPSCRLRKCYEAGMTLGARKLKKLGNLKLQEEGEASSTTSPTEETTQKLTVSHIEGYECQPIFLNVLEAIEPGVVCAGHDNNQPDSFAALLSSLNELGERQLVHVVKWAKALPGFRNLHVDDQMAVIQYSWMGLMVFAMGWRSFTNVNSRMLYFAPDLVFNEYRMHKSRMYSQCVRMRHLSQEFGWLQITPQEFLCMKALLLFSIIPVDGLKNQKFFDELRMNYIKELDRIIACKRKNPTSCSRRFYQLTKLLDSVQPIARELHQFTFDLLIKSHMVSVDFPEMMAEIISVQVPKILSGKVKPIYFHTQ
Chain of Retinoic acid receptor RXR-alpha (Homo sapiens) (P19793 whole entry, looked up): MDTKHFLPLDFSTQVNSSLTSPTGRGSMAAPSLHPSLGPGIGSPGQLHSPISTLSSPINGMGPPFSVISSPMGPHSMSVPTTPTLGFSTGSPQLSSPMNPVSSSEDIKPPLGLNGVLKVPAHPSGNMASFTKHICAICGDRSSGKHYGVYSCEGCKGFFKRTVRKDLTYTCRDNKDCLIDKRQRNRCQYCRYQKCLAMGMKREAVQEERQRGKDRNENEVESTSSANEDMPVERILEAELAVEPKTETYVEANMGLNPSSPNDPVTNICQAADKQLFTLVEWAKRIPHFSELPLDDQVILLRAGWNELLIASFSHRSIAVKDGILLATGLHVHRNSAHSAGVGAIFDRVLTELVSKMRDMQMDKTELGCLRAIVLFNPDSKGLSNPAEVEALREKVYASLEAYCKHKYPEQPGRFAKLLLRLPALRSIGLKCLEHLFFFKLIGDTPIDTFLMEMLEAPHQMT

In the case of `CN(C)CCOC(c1ccccc1)c1ccccc1` (tested in a mixture with another compound), the compound was called inactive in [1], in [2], in [4], in assay [5], in assay [6] and in [7]. Also, the outcome in assay [8], in assay [9], in [11], in assay [14], in [15] and in assay [16] was inactive. For the same compound, the compound was classed as inactive in [17]. Moreover, in assay [3], the Potency is 25.1 µM (active). The activation in assay [10] was 1.99% (inactive); in assay [18], 0.508% (inactive). In addition, the max response was 3.3% in [12], -6.76% (inactive) in assay [13], 0.237% (inactive) in [19] and -6.62% (inactive) in [20].
